Screens: PubChem BioAssay, National Center for Advancing Translational Sciences (NCATS)
Most compounds without a hit are left out; they make up all but 2.4% or so of the library.
D2 PAM-1: D2 dopamine receptor (human) potentiation; HEK293 T-REx D2, calcium flux, EC20 dopamine potentiation; AID 485347; P14416; hit rate 0.34% among 340,000; potentiation, % at 10 µM;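 active means potentiation over 3 SD above the plate norm, cut at about 30% in these data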; further: 0% is about no effect
Target sequence (P14416 whole entry, looked up): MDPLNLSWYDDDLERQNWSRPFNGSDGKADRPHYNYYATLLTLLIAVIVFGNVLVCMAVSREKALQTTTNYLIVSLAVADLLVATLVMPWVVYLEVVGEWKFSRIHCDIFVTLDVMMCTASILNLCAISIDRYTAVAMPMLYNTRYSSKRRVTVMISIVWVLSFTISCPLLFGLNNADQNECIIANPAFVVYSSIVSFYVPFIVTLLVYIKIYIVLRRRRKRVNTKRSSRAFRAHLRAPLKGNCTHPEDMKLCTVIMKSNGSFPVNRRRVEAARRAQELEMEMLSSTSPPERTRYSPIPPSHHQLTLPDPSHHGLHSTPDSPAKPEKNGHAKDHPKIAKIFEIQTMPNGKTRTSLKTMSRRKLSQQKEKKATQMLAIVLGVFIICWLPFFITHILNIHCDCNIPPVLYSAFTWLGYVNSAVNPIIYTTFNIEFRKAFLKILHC
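Tetracycline-induced HEK293 T-REx cells force-coupled to calcium signalling expressed D2; compounds were pin-added after a 10 s baseline, read kinetically 180 s, then an EC20 dopamine challenge followed with a further 180 s calcium read.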
D2 ag-1: activates the human D2 dopamine receptor | HEK293 T-REx D2 cells, calcium flux agonist mode | activation, % at 2 µM | AID 485358 | hit rate 0.53% among 340,000;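 active means activation over 3 SD above normal in the single-dose calcium agonist read, cut at about 30% in these data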; further: 0% is about no effect
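Agonism is scored from calcium flux in a force-coupled, inducible HEK293 cell line expressing D2, read kinetically for 180 s after compound addition against dopamine controls.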
D2 antagonist: antagonizes the human D2 dopamine receptor. HEK293 TREx D2 cells, calcium flux, dopamine EC80. inhibition, % at 10 µM. hit rate 2% among 340,000. AID 485344; in the data active means inhibition above about 30%; inactive means below that, where a call was filed; further: 0% is about no effect
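Calcium flux kinetic readout in an inducible HEK293 TREx D2 line plated overnight at 30 C. After 180 s compound exposure, an EC80 dopamine challenge follows with another 180 s kinetic read to detect antagonism.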
D2 ag-2: activates the human D2 dopamine receptor. P14416. DiscoveRx PathHunter D2 beta-arrestin, luminescence, 90 min; 100% = 57 uM dopamine signal. activation, % (test concentration not listed). hit rate 0.084% among 360,000. AID 624465; in the data active means activation above about 40%; inconclusive means between about 15% and that limit
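Agonist mode: compounds alone added to overnight-plated D2 PathHunter cells for 90 min at 37 C, with 57 uM final dopamine (EC100) defining full response. Beta-arrestin recruitment detected by chemiluminescent reagent, read after 1 h at ambient temperature.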
D2 PAM-2: human D2 receptor positive allosteric modulation. P14416. DiscoveRx D2 beta-arrestin cells, luminescence, 90 min; 100% = 57 uM dopamine signal. potentiation, % (no concentration beside the values). hit rate 0.23% among 360,000. AID 624464; in the data active means potentiation above about 50%; inconclusive means mostly about 30% to 49%
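PathHunter D2 cells, attached overnight at 37 deg C, received compound in DMSO plus dopamine at EC20 (50 nM final) for 90 min at 37 deg C. Beta-arrestin recruitment was read as luminescence after 1 h with detection reagent at ambient temperature.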
Starred values were filed as active, the others as inactive; ? = inconclusive; · = not tested or not shown.

SMILES	D2 PAM-1	D2 ag-1	D2 antagonist	D2 ag-2	D2 PAM-2
O=C(CN1C(=O)S/C(=C\c2ccc(F)cc2)C1=O)NC1C=CS(=O)(=O)C1 (stereo not given)	0	0	-12	-4	-8
O=C1C(Nc2cccc(O)c2)=C(N2CCCCC2)C(=O)c2ccccc21	4	0	-5	4	65*
CN(CC(=O)Nc1cccc(F)c1)S(=O)(=O)c1ccc2c(c1)n(C)c(=O)c(=O)n2C	0	·	·	·	·
CCOc1cc(/C=N\Nc2nc(Nc3ccccc3)nc(N3CCOCC3)n2)ccc1OC(=O)c1ccco1	·	·	·	?	65*
Cc1ccc(CN2CCN(Cc3ccc(C)s3)CC2CCO)cc1 (stereo not given)	-23	1	69*	-3	-2
Cc1c(NC(=O)CSCc2ccc(Br)cc2)c(=O)n(-c2ccccc2)n1C	-6	0	42*	-4	-5
COC(=O)C(C)Sc1ccc2nnc(CCNS(=O)(=O)c3ccccc3)n2n1 (stereo not given)	7	-1	37*	6	-9
Cc1cccc(NC(=O)NC(C)C(c2cccs2)N2CCOCC2)c1 (stereo not given)	11	1	30*	-6	-10
CCN1CCN(CCn2c(=S)[nH]c3ccccc3c2=O)CC1	-18	0	11	-3	-34
CCOC(=O)c1c(Nc2ccc(O)cc2)nnc(-c2ccccc2)c1-c1ccccc1	·	-2	·	·	·
COC(=O)CC1Oc2ccc(F)cc2-n2cc(-c3ccc(C)cc3)nc21 (stereo not given)	5	0	·	·	·
O=C(NC1=C(Nc2ccc(F)cc2)C(=O)c2ccccc2C1=O)c1ccc(Cl)cc1	-1	0	-4	10	70*
Cc1oc(-c2ccccc2)cc1C(=O)NC1CCN(Cc2ccccc2)CC1	-10	0	69*	-12	-7
CCOc1ccccc1NC(=O)CN(CCc1ccccc1)S(=O)(=O)c1ccc(C)cc1	-16	0	·	·	·
CCOC(=O)c1ccccc1NC(=O)CCc1c(C)nc2ncnn2c1C	-8	0	·	·	·
CC(=O)c1ccc(NC(=O)C2CCN(S(=O)(=O)c3ccc4c(c3)CCCN4C(=O)C3CCC3)CC2)cc1	11	1	·	·	·
Oc1ccc[n+](CCCCC[n+]2cccc(O)c2)c1	-4	0	-11	-5	-12
COc1ccc(-c2c(C#Cc3ccsc3)c3cc(-c4ccc5c(c4)OCCO5)ccc3n2C)cc1	·	·	·	-4	-2
O=c1[nH]c(C2CCN(S(=O)(=O)c3ccccc3C(F)(F)F)CC2)nc2c1nnn2Cc1cccc(F)c1	5	0	43*	5	-1
CC(C)COC(=O)n1c(SCC(=O)N(C)C)nc2ccccc21	10	0	31*	-6	-7
Cc1c(Cl)c([N+](=O)[O-])nn1CC(=O)NCc1cccnc1	-2	0	39*	3	0
CCOc1ccc(CCNC(=O)c2ccc3c(c2)nc2n3CCOC2)cc1OCC	-10	1	·	·	·
CCC(=O)OC1=C(C(C)=O)N(Cc2ccccc2)S(=O)(=O)c2ccccc21	0	1	·	·	·
O=C(O)CCC(=O)N1CCc2cc(S(=O)(=O)N3CCC(Cc4ccccc4)CC3)ccc21	1	1	34*	-4	-4
Cc1c(Cl)cccc1NS(=O)(=O)c1ccc(-c2cnc(C3CC3)o2)cc1	1	0	·	·	·
SMILES	D2 PAM-1	D2 ag-1	D2 antagonist	D2 ag-2	D2 PAM-2
CCC(C)NC(=O)Cn1cc(S(=O)(=O)N2CCCC2)c(S(=O)(=O)N2CCCC2)c1 (stereo not given)	-3	-1	9	-5	1
COc1cc(NC(=O)C2CCCN(S(=O)(=O)c3ccc4c(c3)oc(=O)n4C)C2)c(C(=O)O)cc1OC (stereo not given)	6	0	·	·	·
Cc1nnc(N2C(=O)c3cccc4c([N+](=O)[O-])ccc(c34)C2=O)s1	-2	2	-5	4	62*
COC(CNC(=O)c1cccc2c1C(=O)N(Cc1cccnc1)C2)OC	0	-2	-4	-5	-24
Cc1nc2cc(-c3cccc(F)c3)nn2c(C)c1CCC(=O)Nc1ccccc1C(N)=O	6	·	·	·	·
N/C(=N\OC(=O)c1cccc(F)c1)c1ccccc1	5	0	-2	?	57*
Fc1ccc([C@@H]2CCNC[C@H]2COc2ccc3c(c2)OCO3)cc1	-9	15	41*	3	-6
Cc1cc(OCc2nn[nH]n2)c2c(-c3ccccc3)cc(=O)oc2c1	4	-1	51*	-3	-1
CC(c1ccccc1)n1cc(C(=O)NCC2CCCO2)nn1 (stereo not given)	-12	0	40*	-4	-4
CCCn1cnc2c(oc3ccccc32)c1=O	2	0	-3	-3	-3
COc1ccc(S(=O)(=O)N2CCCCCC2)cc1C(=O)N(C)Cc1ccc(Cl)cc1Cl	-14	2	47*	0	7
Cc1cc(Br)ccc1NC(=O)CNC(=O)CNc1cccc([N+](=O)[O-])c1	-11	0	31*	0	-28
Cc1ncc([N+](=O)[O-])n1Cc1ccccc1F	-8	-2	31*	-1	-1
CSc1ccc(S(=O)(=O)N2CCC(C(=O)NCC3CCCO3)CC2)cc1 (stereo not given)	33*	0	8	-2	-11
COc1cccc(C(=O)NCC(=O)N/N=C/c2cccc(OC(=O)c3ccc([N+](=O)[O-])cc3)c2)c1	·	·	·	4	4
COc1ccc(CN2COc3ccc4c(C)cc(=O)oc4c3C2)cc1	-4	0	·	·	·
COc1ccc(Br)cc1CNC(=O)c1ccc2c(c1)nc1n2CCCCC1	-6	0	·	·	·
O=C(Nc1ccc(NC(=O)c2cccs2)cc1)c1ccc2c(c1)OCCO2	-17	3	34*	-3	-9
C=CC[C@@H]1Cc2c(Br)ccc(Br)c2[C@@H](CC=C)N1	3	6	-5	?	12
O=[N+]([O-])c1nn(-c2ccc3c(c2)OCCO3)n(O)c1=NC1CCCC1	9	1	-1	8	75*
CCc1ccccc1NC(=O)CN(c1ccccc1)S(=O)(=O)c1ccsc1C(=O)OC	4	0	·	·	·
Clc1ccccc1OCCN1CCC(Cc2ccccc2)CC1	-20	0	63*	1	-14
CC(NC(=O)CN1CCN(c2ccc(Cl)cc2)CC1)c1ccccc1 (stereo not given)	6	0	-7	-5	-3
Cc1c(NC(=O)c2ccc(-c3ccc(F)cc3)o2)cccc1-c1nc2ncccc2o1	-6	0	·	·	·
COc1ccc(C)cc1NC(=O)CNC(c1ccccc1)c1ccccc1	5	1	37*	-3	-11
O=C(CN1CCC(O)(c2cccc(F)c2)CC1)NCCc1c[nH]c2ccccc12	-18	-1	45*	-4	-24
CCNc1ccc(S(=O)(=O)N2CCCCC2)cn1	4	0	33*	5	-3
Cc1cc(N2CCOCC2)n2nc(C)c(-c3ccc(Cl)cc3)c2n1	1	1	33*	-5	-4
O=C(CSc1nc2c(sc3ccccc32)c(=O)n1CCCN1CCCC1)NCC1CCCO1 (stereo not given)	41*	1	12	0	-36
O=C(c1cccc(F)c1)N1CCN(C(=O)C(c2ccccc2)c2ccccc2)CC1	·	-3	31*	9	-4
